# Screening data (PubChem)
# In the library only some 7.9% were active in any assay of this set; here they are far more common.
# MCF10A rereplic: inducers of DNA re-replication in MCF 10A breast cells | MCF 10A DNA re-replication, Hoechst nuclear intensity, 48 h | 2.9% of 350,000 active | Potency, µM (titrated, usually from 46.1 µM), without a hit: at the highest dose activity, positive = re-replication, actives largely listed as activators; further: % of control where 0% means no effect; nearly all actives have a fitted effect of over 50% in size
# KB-V1 MDR tox: kills drug-selected multidrug resistant KB-V1 cells. KB-V1 MDR cells viability, CellTiter-Glo, 72 h. AID 1347076. Potency, µM (series often up to 46.1 µM), most hits filed as cytotoxic. 3.4% of 400,000 active; further: on the % scale 0 is the no-effect control and ±100 the full control effect; nearly all actives have a fitted effect of over 60% in size
#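 Luminescent ATP read-out (CellTiter-Glo, 10 min) measures survival of drug-selected KB-V1 MDR cells after 72 h, 37 degrees C compound exposure. Medium: phenol-red-free DMEM, 10% FBS. Values from fitted concentration-response curves.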
# SW480 rerep: DNA re-replication induction in SW480 cells | Potency, µM (top dose mostly 46.1 µM), without a hit: at the top dose re-replication activation, most hits filed as activators | SW480 DNA re-replication, Hoechst DNA content imaging, 48 h | AID 624297 | 1.8% of 340,000 active; further: % of control where 0% means no effect; nearly all actives have a fitted effect of over 55% in size
#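 250 cells/well; 23 nL cpd via pin tool; 48 hr, 37 C, 5% CO2; Hoechst 40 min; imager read of total nuclear intensity, ex 405/em 500-530 nm.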
# KB-3-1 tox: KB-3-1 parental cell cytotoxicity | Potency, µM (series often up to 46.1 µM), usual class: cytotoxic | KB-3-1 viability, CellTiter-Glo ATP luminescence, 72 h | 1.4% of 400,000 active; further: on the % scale 0 is the no-effect control and ±100 the full control effect; nearly all actives have a fitted effect of over 60% in size
#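 Parental KB-3-1 adenocarcinoma cells in phenol-red-free DMEM with 10% FBS were pin-treated with compounds at several concentrations, incubated 72 h at 37 °C, and viability read by CellTiter-Glo luminescence; concentration-effect curves were fitted after normalization.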
# HT1080-NT tox: kills 2HG-producing HT-1080-NT fibrosarcoma cells; HT-1080-NT fibrosarcoma viability, CellTiter-Glo ATP luminescence, 48 h; Potency, µM (titrated, usually from 46.1 µM), inactives show top-dose activity, negative = less viability, most hits filed as cytotoxic; 1.6% of 360,000 active;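 further: NT is the 2HG producing partner of a matched IDH1 knockdown line; 0% = DMSO-treated cells and -100% = media-only wells without cells; nearly all actives have a fitted effect of over 55% in size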
#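 Fibrosarcoma NT cells, 750 per well in 5% FBS RPMI, were exposed to compound for 48 hours. Viability: CellTiter-Glo luminescence.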
# HT1080 IDH1KD tx: toxicity to HT-1080 IDH1 knockdown cells (counter line); HT-1080 IDH1 knockdown viability, ATP luminescence, 48 h; Potency, µM (top dose mostly 46.1 µM), for the others: at the highest dose activity, negative = toxicity, usual class: cytotoxic; 2% of 360,000 active;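 further: 0% = DMSO wells and -100% = cell-free medium wells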
#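 IDH1KD HT-1080 cells, 750/well, RPMI + 5% FBS; compound pinned after 2 h settling; 48 h, 37 °C; CellTiter-Glo luminescence; % activity normalised to DMSO and no-cell wells; curves fitted, classed by r2 and efficacy.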
# Starred values were filed as active, the others as inactive; i = inactive; ? = inconclusive; · = no result given; [ ] = another dose, or the depositor's remark. The call rests on the fitted dose curve; in most records, active means well fitted curve in the direction sought with a large enough effect; inconclusive means small, poorly fitted or top-dose-only effect, or another doubt; inactive means no such curve, though single readings can be large; an effect the other way counts as inactive or inconclusive. Potency means the concentration at half of the fitted maximal effect.
SMILES,MCF10A rereplic,KB-V1 MDR tox,SW480 rerep,KB-3-1 tox,HT1080-NT tox,HT1080 IDH1KD tx
CCCCCCCCCCCC[n+]1ccc(C)c2ccccc21,·,i,·,4.1µM*,·,·
O=S(=O)(c1ccccc1)N1CCN(C(=S)NCc2ccccc2)CC1,11%,?,1%,i,2%,-8%
C/C(=N/Nc1nc(C)cc(-c2ccccc2)n1)c1ccco1,0%,16µM*,12%,i,-6%,?
CCc1cnc(Nc2nc(C(N)Cc3ccc(Cl)cc3)cs2)nc1 (stereo unspecified),·,i,·,i,21µM*,?
Cc1ccc(-c2nc(C(=O)NCc3ccc(Cl)cc3)c3n2CCCCC3)cc1,·,13µM*,·,?,·,·
C[C@@H]1CN([C@H](C)CO)C(=O)CCCn2nncc2CO[C@H]1CN(C)C(=O)CCC(F)(F)F,·,i,·,i,-1%,0%
COc1ccc(C(=O)CSc2nnc(-c3ccco3)n2C)cc1,-2%,i,-7%,i,-14%,0%
COc1ccc(OCC(=O)Nc2ccccc2N2CCN(C)CC2)cc1,0%,i,-5%,i,-8%,-2%
COc1ccc2nc(C)cc(SCC(=O)N/N=C/c3ccccc3)c2c1,3%,i,-6%,i,-10%,-10%
COC(=O)c1c(-c2ccc(Br)cc2)csc1NC(=O)Cc1ccc(OC)c(OC)c1,-4%,7.3µM*,16%,?,-10%,-17%
CCc1noc(C)c1C(=O)N(CC)CC(=O)NCc1ccc(F)cc1,·,i,·,i,10%,4%
C[C@H](CO)N1C[C@H](C)[C@@H](CN(C)S(=O)(=O)c2ccccc2)Oc2c(NC(=O)Nc3ccccc3)cccc2C1=O,-10%,i,?,i,7%,5%
CCCc1nc2c3ccccc3ccn2c1CC(C)(C)C,·,i,·,i,?,?
COc1ccc(-c2cc(C(F)(F)F)nc(S(=O)(=O)CCCC(=O)Nc3cccc(O)c3)n2)cc1OC,6.5µM*,i,?,i,18µM*,12µM*
Cc1ccc2nc3c(cc(C(=O)NCC4CCCO4)c(=N)n3C(C)C)c(=O)n2c1 (stereo unspecified),·,i,·,i,·,·
CC(=O)c1sc(Nc2nc3ccc(F)cc3s2)nc1C,?,i,9.2µM*,i,-4%,-26%
O=C(CCn1c(=O)oc2ccccc21)Nc1ccc(C(=O)O)cc1,-25%,i,-28%,i,21%,19%
c1ccc(-c2cc3c(N4CCN(c5ccccc5)CC4)ncnc3s2)cc1,12µM*,?,4%,i,-26%,-10%
Cc1ccccc1OCC(=O)Nc1ccccc1C(=O)NC1CC1,9%,?,-5%,i,-12%,-10%
Cc1ccc(NC(=O)CSc2nnc(-c3ccco3)c(-c3ccco3)n2)cc1,5.8µM*,5.2µM*,16µM*,5.8µM*,7.3µM*,5.2µM*
CS(=O)(=O)c1ccc(S(=O)CC(=O)Oc2ccc(Cl)cc2)c([N+](=O)[O-])c1 (stereo unspecified),4.6µM*,?,6.5µM*,21µM*,23µM*,18µM*
CC1CCC2C(=O)N(c3ccc(Cc4ccncc4)cc3)C(=O)C2C1 (stereo unspecified),-12%,10µM*,?,4.6µM*,?,?
O=C(CC(Cc1ccccc1)C(=O)O)Nc1cccc(C(F)(F)F)c1 (stereo unspecified),1%,i,0%,i,3%,-5%
Cc1c(C(=O)NCc2ccccn2)oc2ccccc12,-8%,i,-1%,i,9%[9.24 µM],-9%
Cc1ccc(C)n1-c1ccc(-c2nnc3n2CCCCC3)s1,?,?,6%,?,-24%,-10%
SMILES,MCF10A rereplic,KB-V1 MDR tox,SW480 rerep,KB-3-1 tox,HT1080-NT tox,HT1080 IDH1KD tx
CCOC(=O)c1cnc(-n2nc(C)cc2C)nc1NCc1ccccc1,21µM*,0.92µM*,?,?,1%,-3%
COc1ccc(NC(=O)c2ccc(NS(=O)(=O)c3cccc4cccnc34)cc2)cc1,12%,i,11%,i,-30%,-12%
CCCNC(=O)N(C)C[C@@H]1Oc2cc(C#C[C@H](C)O)ccc2S(=O)(=O)N([C@H](C)CO)C[C@H]1C,·,i,·,i,13%,7%
COC(=O)c1ccc(NC(=S)N2CCN(Cc3ccc(Cl)cc3)CC2)cc1,?,?,13%,i,?,?
CN(c1cccc(NC(=O)Nc2cccc(Cl)c2)c1)S(C)(=O)=O,12%,?,-2%,i,-29%,-2%[9.24 µM]
Cc1cc(NC(=O)c2cncc(Br)c2)ccc1NC(=O)c1cc2ccccc2o1,2.9µM*,?,?,?,-6%,-14%
CCOc1ccc(NC(=O)CSc2nc3cc(C(=O)NCC4CCCO4)ccc3c(=O)n2CC2CCCO2)cc1 (stereo unspecified),·,i,·,i,0%,9%
CCSc1nc2sc3c(c2c(=O)n1-c1ccc(C)c(Cl)c1)CCN(C(C)=O)C3,·,i,·,i,·,·
Cc1ccc(-c2csc(N3CCN(CCCn4c(C(F)(F)F)nc5ccccc54)CC3)n2)cc1,18%,i,28%,?,?,-8%
COc1cc(C(=O)N2CCN(c3ccccc3)CC2)c2ccccc2n1,?,?,10µM*,0.58µM*,?,0.52µM*
COc1ccc(OCCCC(=O)Nc2cccc([N+](=O)[O-])c2)cc1,28%,?,?,i,0%,4%
CCOC(=O)c1sc2nc3c(cc2c1N)COC(C)(CC)C3 (stereo unspecified),18µM*,i,?,i,15%,6%
COc1cc(O)oc1C=Nc1ccc(C(=O)O)cc1,-4%,23µM*,-4%,?,?,?
CCN=C1S/C(=C\c2ccc(N3CCOCC3)cc2C)C(=O)N1CC,?,?,?,6.5µM*,0%,-3%
CCn1ncc(S(=O)(=O)NCc2ccco2)c1C,1%,i,-1%,i,5%,10%
Clc1ccc(CSc2ncn(-c3ccccc3)n2)cc1,6%,21µM*,-14%,i,11%,12%
O=C(NNc1ncc(C(F)(F)F)cc1Cl)c1c(Cl)cccc1Cl,6.5µM*,2.9µM*,?,5.8µM*,?,7.3µM*
Cc1ccc(C(=O)N2CCN(c3ccc(NC(=S)NC(=O)c4cccs4)cc3)CC2)cc1,?,i,10µM*,?,-14%,-4%
